# PubChem BioAssay (NCI)
# Compounds without any hit were thinned out: in the full panel of roughly 83,000, 20% have a hit.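 Step 1: grow cells in 96-well plates. Step 2: add test compound at a single concentration. Step 3: incubate 48 h. Step 4: record percent growth.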 Values without a mark were called inactive. Activity calls are given as the source filed them. How the source made its calls: active means growth percent below 10; inactive means the rest.
# Experiments:
# Assay in all cases: NCI-60 one-dose screen, 48 h (100 = growth as untreated, 0 = no growth, -100 = all killed)
# Details in all cases: 10 µM unless noted
# SK-MEL-2 melanoma = system: SK-MEL-2 melanoma
# EKVX NSCLC = system: EKVX NSCLC
# SN12C renal = system: SN12C renal
# UO-31 renal = system: UO-31 renal
# TK-10 renal = system: TK-10 renal
# ACHN renal = system: ACHN renal
# CAKI-1 renal = system: CAKI-1 renal
# A498 renal = system: A498 renal
# CCRF-CEM leukemia = system: CCRF-CEM leukemia
# MOLT-4 leukemia = system: MOLT-4 leukemia
Compound,growth (SK-MEL-2 melanoma),growth (EKVX NSCLC),growth (SN12C renal),growth (UO-31 renal),growth (TK-10 renal),growth (ACHN renal),growth (CAKI-1 renal),growth (A498 renal),growth (CCRF-CEM leukemia),growth (MOLT-4 leukemia)
Cc1cccc(NC(=O)CSc2nc3ccc([N+](=O)[O-])cc3[nH]2)c1,98.5%,70.9%,80.7%,54.2%,97.3%,82.5%,61.4%,63.5%,78.4%,77.2%
Oc1c(CN2CCCC2)cc(COCc2ccccc2)c2cccnc12,19.2%,31.7%,27.9%,-1.58% (active),10.7%,6.14% (active),10.5%,19.3%,6.37% (active),9.79% (active)
COc1cc(-c2nc(SCCC(C)C)nc(N3CCOCC3)c2C#N)cc(OC)c1OC,116%,100%,54.9%,73.9%,46.5%,101%,–,108%,78.8%,89.2%
COc1ccc(OC)c(Nc2nnc(-c3ccc(Cl)cc3)o2)c1,96.9%,82.5%,90.1%,51.8%,36%,30.8%,65.3%,96%,108%,88.5%
Fc1ccc(CNc2c3ccccc3nc3ccccc23)cc1,43.8%,35.6%,25.7%,13.5%,30.2%,12.5%,–,-1.77% (active),26%,8.68% (active)
Nc1ncnc2c1c(-c1ccc(Oc3ccccc3)cc1)nn2CC1SSCC1O (stereo not drawn),56.8%,4.11% (active),49.1%,-3.62% (active),8.91% (active),25.9%,–,27.8%,9.92% (active),-33.3% (active)
COc1cccc(Nc2ccnc3[nH]c4ccc([N+](=O)[O-])cc4c23)c1,40.2%,31.6%,65.2%,44.4%,66.6%,45.2%,28.8%,43.5%,42%,48.7%
OC(c1ccccc1)(c1ccccc1)c1ccccc1-c1ccccc1,103%,115%,89%,78.5%,89.8%,99%,84.2%,81.5%,92.9%,84%
COc1ccc(/C=C/C(=O)c2ccc(Nc3nc(Nc4ccc(F)cc4)nc(Nc4ccc(Cl)cc4)n3)cc2)cc1,55.1%,86.2%,112%,75.6%,137%,106%,–,118%,8.9% (active),22.3%
N#C/C(=C\c1ccc(-c2ccc(Cl)cc2)o1)c1ccc(Cl)cc1,96.5%,49.5%,30%,–,14.6%,-20.1% (active),38.4%,82.5%,66.6%,85.6%
Cc1c(N2CN3C[C@H](C)N4CN(c5c(C)n(C)n(-c6ccccc6)c5=O)CN5C[C@@H](C)N(C2)C3C54)c(=O)n(-c2ccccc2)n1C (stereo partly drawn),101%,96.1%,100%,77.6%,110%,103%,–,117%,102%,-17.9% (active)
N=C(N)c1ccc(-c2ccc(-c3ccc(Cl)cc3)o2)o1,82.1%,68.3%,-58.9% (active),46%,72.1%,28.3%,–,61.3%,-20.3% (active),-28.9% (active)
